According to the supplement of paper PMC13380429:
Unmarked numbers belong to inactive results.

Test system: Vero E6 infected with SARS-CoV-2
Assay: inhibition of SARS-CoV-2 cytopathic effect; higher = more antiviral protection, active = above 15
Settings: 48 h

| Structure (SMILES) | inhibition of SARS-CoV-2 cytopathic effect (1 nM) [%] | inhibition of SARS-CoV-2 cytopathic effect (8.33 nM) | inhibition of SARS-CoV-2 cytopathic effect (100 nM) [%] | inhibition of SARS-CoV-2 cytopathic effect (833.33 nM) [%] | inhibition of SARS-CoV-2 cytopathic effect (10000 nM) [%] |
| --- | --- | --- | --- | --- | --- |
| CC12CC3CC(C)(C1)CC(N)(C3)C2 [memantine] | 0.45 | 0.23% | 1.56 | 2 | -1.57 |
| Cc1cc(N2CCOCC2)ccc1Nc1nc(NC2CCCCC2)c2nc[nH]c2n1 | -1.92 | 1.08% | -7.66 | 3.17 | 0.7 |
| CN1C(CCl)Nc2cc(Cl)c(S(N)(=O)=O)cc2S1(=O)=O (stereo not given) [methyclothiazide] | -0.11 | 0.15% | 1.53 | 1 | 2.28 |
| O=C(NO)c1ccc2[nH]c(=O)c(CCCc3ccccc3)nc2c1 | 1.82 | 3.66% | 0.97 | 1.93 | -2.66 |
| O=C(NCCCN1CCCCCC1)C(c1ccccc1)C1CCCCC1 (stereo not given) | -0.49 | 0.99% | 0.31 | -2.41 | -8.06 |
| C[C@@]1(O)[C@H](O)[C@@H](CO)O[C@H]1n1ccc(N)nc1=O | 5.4 | -1.76% | -3.15 | -5.49 | -2.07 |
| N=C(Nc1ccccc1)Nc1ccccc1 [diphenylguanidine] | -3.55 | -2.37% | -2.77 | -0.58 | 2.16 |
| COc1ccc(-c2cnc3c(-c4cccc5ncccc45)cnn3c2)cc1 | -0.88 | -0.75% | 0.925 | -0.45 | 0.53 |
| CC(=O)N(c1onc(C)c1C)S(=O)(=O)c1ccc(N)cc1 [sulfisoxazole-acetyl] | -4.04 | -3.48% | -3.58 | -0.91 | 0.37 |
| Cc1ccc(Cl)c(Nc2ccccc2C(=O)O)c1Cl [meclofenamic-acid] | -0.6 | 1.04% | -1.96 | 0.39 | -1.58 |
| CCCN(CCC)C(=O)C1=Cc2ccc(-c3ccc(C(=O)N4CCCC4)cc3)cc2N=C(N)C1 [motolimod] | 0.77 | 0.05% | 1.88 | 1.37 | -1.01 |
| O=C(C=Cc1ccccc1)NC(NC(=S)Nc1ccc(Cl)cc1)C(Cl)(Cl)Cl (stereo not given) | 0.51 | 0.81% | -4.17 | -1.91 | -5.67 |
| c1cnc(N2CCN(Cc3ccc4c(c3)OCO4)CC2)nc1 [piribedil] | -0.1 | 15.4% (active) | 1.85 | -0.64 | 0.85 |
| O=C(Nc1cccc2c(=O)cc(-c3nnn[nH]3)oc12)c1ccc(OCCCCc2ccccc2)cc1 [pranlukast] | -0.09 | 2.87% | 0.47 | -3.27 | 1.15 |
| CC(C)C[C@H](NC(=O)[C@H](CCCCN)NC(=O)[C@H](CCCNC(=N)N)NC(=O)[C@H](C)NC(=O)[C@H](CO)NC(=O)[C@H](CCCCN)NC(=O)[C@H](CCCNC(=N)N)NC(=O)[C@H](C)NC(=O)CNC(=O)[C@@H](NC(=O)[C@H](Cc1ccccc1)NC(=O)CNC(=O)CNC(=O)[C@@H](N)Cc1ccccc1)[C@@H](C)O)C(=O)N[C@@H](C)C(=O)N[C@@H](CC(N)=O)C(=O)N[C@@H](CCC(N)=O)C(=O)O [orphanin-fq] | 1.63 | -0.61% | 0.09 | 0.66 | 0.4 |
| CC(=O)O[C@H]1Cc2ccccc2N(C(N)=O)c2ccccc21 [eslicarbazepine-acetate] | 3.04 | -0.54% | 1.48 | 0.03 | 1.45 |
| N=C(N)NCCC[C@H](N)C(=O)O [L-arginine] | 2.26 | 3.4% | -3.93 | 1.97 | 1.83 |
| CCC[C@@]1(CCc2ccccc2)CC(O)=C([C@H](CC)c2cccc(NS(=O)(=O)c3ccc(C(F)(F)F)cn3)c2)C(=O)O1 [tipranavir] | -0.16 | 4.7% | 1.56 | 0.71 | 4.99 |
| CCCCCCNC(=O)Nc1ccc(S(=O)(=O)Nc2ccc(CCNC[C@H](O)COc3ccc(O)cc3)cc2)cc1 | 0.66 | 0.75% | 0.54 | 2.18 | 1.5 |

| Structure (SMILES) | inhibition of SARS-CoV-2 cytopathic effect (1 nM) [%] | inhibition of SARS-CoV-2 cytopathic effect (8.33 nM) | inhibition of SARS-CoV-2 cytopathic effect (100 nM) [%] | inhibition of SARS-CoV-2 cytopathic effect (833.33 nM) [%] | inhibition of SARS-CoV-2 cytopathic effect (10000 nM) [%] |
| --- | --- | --- | --- | --- | --- |
| CCCCC[C@H](O)/C=C/[C@H]1[C@H](O)CC(=O)[C@@H]1C/C=C\CCCC(=O)O [dinoprostone] | -2.72 | 0.16% | -4.2 | 0.3 | 0.05 |
| COc1cc2ncnc(Nc3ccc(F)c(Cl)c3)c2cc1NC(=O)/C=C/CN1CCCCC1 [dacomitinib] | -4.89 | -7.71% | -13.6 | -15.7 | -20.6 |
| CCCCC/N=c1\ccn(Cc2ccccc2)c2ccccc12 | -2.64 | -0.49% | -2.77 | -0.71 | -9.28 |
| N=C(N)NCCSSCCNC(=N)N [guanidinoethyldisulfide-bicarbonate] | -2.83 | -2.77% | -1.91 | -2.43 | -5.27 |
| O=C(OC[C@H]1O[C@@H](OC(=O)c2cc(O)c(O)c(OC(=O)c3cc(O)c(O)c(O)c3)c2)[C@H](OC(=O)c2cc(O)c(O)c(OC(=O)c3cc(O)c(O)c(O)c3)c2)[C@@H](OC(=O)c2cc(O)c(O)c(OC(=O)c3cc(O)c(O)c(O)c3)c2)[C@@H]1OC(=O)c1cc(O)c(O)c(OC(=O)c2cc(O)c(O)c(O)c2)c1)c1cc(O)c(O)c(OC(=O)c2cc(O)c(O)c(O)c2)c1 [tannic-acid] | -0.39 | 0.91% | -0.77 | -3.86 | -6.77 |
| Cc1ncc(CO)c(CO)c1O [pyridoxine] | -15.8 | -9.76% | -7.58 | -12.7 | -14.1 |
| O=S(=O)(c1ccccc1)c1cnc2c(N3CCNCC3)cccc2c1 | -2.8 | -0.02% | -3.01 | 0.98 | 1.43 |
| Cc1cc(O)c(-c2ccc([C@@H](C)CN)cc2)c2c1[nH]c(=O)c1sccc12 | -2.25 | -1.13% | -0.22 | 3.77 | -23.9 |
| NC(=O)c1nc(Nc2ccccc2)sc1NC(=O)C1CCCCC1 | 1.69 | 3.22% | -0.11 | -8.95 | -4.1 |
| CC(=O)OCC1=C(C(=O)O)N2C(=O)[C@@H](NC(=O)CS/C(=N/C(C)C)NC(C)C)[C@H]2SC1 [cefathiamidine] | -0.52 | -0.04% | 1.14 | 0.34 | 0.26 |
| CCCCCCCCCCCCCCCC(=O)OC(C)C [isopropyl-palmitate] | -1.17 | -0.59% | 0.66 | 1.48 | -2.42 |
| O=c1oc2cc(O)ccc2s1 [tioxolone] | 1.22 | -2.55% | -0.43 | -1.44 | -1.5 |
| CCCCC/C=C\C/C=C\C/C=C\C/C=C\CCCC(=O)Nc1ccc(O)cc1 | -2.34 | -1.32% | 3.11 | 0.42 | -4.16 |
| CC(=O)OCC(=O)NCCCOc1cccc(CN2CCCCC2)c1 [roxatidine-acetate] | -0.88 | 2.22% | -0.37 | 1.86 | 2.34 |
| O=C(Nc1ccccc1)OCC(CN1CCCCC1)OC(=O)Nc1ccccc1 (stereo not given) [diperodon] | 0.17 | -0.37% | 0.05 | -2.3 | -5.11 |
| CC(C)(C)c1[nH]cnc1/C=c1\[nH]c(=O)/c(=C/c2ccccc2)[nH]c1=O [plinabulin] | 0.88 | 3.39% | -1.75 | 0.24 | 2.48 |
| Cc1ccc(C(=O)c2ccc(CC(=O)O)n2C)cc1 [tolmetin] | -2.48 | -1.62% | -1.05 | -0.39 | 0.75 |
| COc1nc(C)nc(Cl)c1NC1=NCCN1 [moxonidine] | -0.54 | 1.98% | -1.9 | -2.44 | -1.74 |
| CN[C@@H](C)C(=O)N[C@H]1CCCC[C@H]2CC[C@@H](C(=O)N[C@@H](c3ccccc3)c3cn(CCCCc4ccc(CCCCn5cc([C@@H](NC(=O)[C@@H]6CC[C@@H]7CCCC[C@H](NC(=O)[C@H](C)NC)C(=O)N76)c6ccccc6)nn5)cc4)nn3)N2C1=O | -2.38 | -0.21% | -2.09 | -4.99 | -13.1 |
